# Vif imaging: inhibitors of HIV Vif. HEK293T cells, Vif self-association by quenched fluorescence, imaging, 24 h. inhibition, % at 7.49 µM. actives 0.35% (n = 340,000); in the data active = inhibition above about 50%, passing the limit was not always enough
# SMARCA2 activ: increases SMARCA2 function in MMTV reporter cells. MG213 cells, MMTV-luciferase reporter, dexamethasone, overnight. activation, % at 9.1 µM. actives 1% (n = 370,000). AID 652017; in the data active = activation above about 7.8%;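 note: 0% = vehicle wells and 100% = reference activator wells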
# esBAF inh: blocks esBAF chromatin remodeling in mouse ES cells; Bmi1-luciferase knock-in reporter, 24 h; 100% = twice the neutral-well signal; reporter increase, % at 12.5 µM; actives 2% (n = 350,000); AID 602393; in the data active = activation above about 40%;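 note: 0% = median of the plate's neutral control wells and 100% = double that signal; a rise in the Bmi1 reporter signal indicates esBAF inhibition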
# SKN-1 inh: blocks SKN-1 activity in C. elegans. actives 0.49% (n = 360,000). inhibition, % at 21.8 µM. C. elegans VP596 Pgst-4::GFP/RFP ratio, acrylamide-induced, 24 h;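 active = interference check ratio from 0.5 to 1.5 plus GFP to RFP signal ratio inhibition reaching or exceeding a fixed threshold, cut at about 30% in these data, passing the limit was not always enough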
# GRIN3A LBD mod: modulators (binders) of human NR3A ligand-binding domain; NR3A LBD differential scanning fluorimetry, Tm shift; 0% = protein alone, 100% = glycine-bound protein; Tm shift relative to glycine control, % at 25 µM; actives 2.5% (n = 340,000); AID 1259313;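 active = melting temperature shift of at least 10% of the positive control shift, at one fixed dose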
# NadD block: inhibitors of Staphylococcus aureus NadD; purified NadD enzyme, colorimetric absorbance read-out; inhibition, % at 20 µM; AID 602399; actives 0.78% (n = 360,000); in the data active = inhibition above about 26%
# Numbers without * were called inactive; u = inconclusive; x = no result shown. An excerpt weighted towards active compounds, which were near 5.2% of everything screened.
SMILES,Vif imaging,SMARCA2 activ,esBAF inh,SKN-1 inh,GRIN3A LBD mod,NadD block
CN(C)c1ccc(C(O)Cc2nc3ccccc3n2C)cc1 (centres undefined),120.3*,1.3,-25.1,14.9,3.4,-7.7
O=C(Nc1cccc(S(=O)(=O)NC2=NCCC2)c1)c1ccccc1,-0.8,5.4,-7.4,-12.4,-0.3,-4.1
O=C(Nc1nc(-c2ccccc2)ns1)c1cccs1,-6.8,1.1,44.2*,27.5,18.9*,-3.7
C[C@@H]1CCCCO[C@H](CN(C)C(=O)Nc2ccc(F)cc2)[C@@H](C)CN([C@H](C)CO)C(=O)c2cc(NS(C)(=O)=O)ccc2O1,x,x,-4.0,x,x,x
COc1ccc(C(=O)N/N=C/c2cc3ccccc3[nH]c2=S)cc1,-3.4,-3.3,x,-4.0,3.5,21.2
CCOC(=O)c1sc(NC(=O)c2ccc(S(=O)(=O)N(C)C)cc2)nc1C,2.3,0.5,0.0,15.6,-1.8,-4.4
O=C(N/N=C/c1ccccc1)c1cc(-c2ccc3c(c2)OCO3)n[nH]1,-3.0,0.1,49.2*,-2.2,26.2*,3.7
COc1ccc2nc(/N=C\N(C)C)sc2c1,10.9,0.8,12.2,8.7,-0.8,7.7
COc1ccc(C=NNC(=O)c2cc(C)oc2C)cc1O,u,7.6,65.7*,-1.2,1.9,1.9
COc1ccc2nc(Nc3nc(CSc4ccc(C)cc4)cc(=O)[nH]3)nc(C)c2c1,4.3,-1.3,28.9*,-19.6,-4.2,3.9
O=C(Cn1c(=O)n(Cc2ccco2)c(=O)c2c3c(sc21)CCCCC3)c1ccccc1,4.8,x,9.8,-17.5,-0.5,35.5*
CC(=O)N[C@@H](Cc1c[nH]c2ccccc12)C(=O)OCC(=O)Nc1ccc2c(c1)OCO2,4.0,-1.6,x,29.8,12.3*,0.3
COc1ccccc1NC(=O)N(C)C[C@H]1OCc2ccccc2-c2ccccc2C(=O)N([C@@H](C)CO)C[C@H]1C,x,x,-7.6,x,x,x
CC(=O)Nc1cnc(-c2cc(C)c(O)c(C)c2)cn1,-1.3,-1.7,71.5*,-5.5,x,-0.5
COC(=O)c1ccc(OCC2c3cc(OC)c(OC)cc3CCN2C(C)=O)cc1 (centres undefined),-10.6,1.8,-6.8,10.5,-4.0,-1.7
COc1ccc(-c2nc3ccccc3[nH]2)cc1,-1.3,5.0,x,14.5,4.8,-6.6
O=C(O)c1ccc(S(=O)(=O)c2ccccc2)cc1,0.4,1.1,-4.0,40.4*,0.0,2.8
CSc1nc(N)nc(SCC(=O)Nc2cccc(F)c2)c1C#N,7.0,-3.3,x,-5.6,26.3*,-1.5
CN1C(=O)c2cc(NC(=O)Nc3cccc(Cl)c3)ccc2OC[C@H]2O[C@H](CC(=O)O)CC[C@@H]21,x,x,0.9,x,x,x
COc1ccc(CCNC(=O)COC(=O)c2cccs2)cc1OC,-3.0,-4.4,-3.8,3.7,11.9*,2.2
CN(C)C(=O)C[C@H]1C[C@@H]2c3cc(NC(=O)Nc4ccc(C(F)(F)F)cc4)ccc3O[C@@H]2[C@@H](CO)O1,x,x,2.4,x,x,x
CCNC(=O)C[C@@H]1CC[C@@H]2[C@H](COc3ccc(NC(=O)Cc4cccs4)cc3C(=O)N2C)O1,x,x,4.2,x,x,x
CCCNC(=O)C1CCN(S(=O)(=O)c2ccc3[nH]c(=O)ccc3c2)CC1,1.2,0.1,-0.4,5.7,16.6*,-1.1
O=C(Nc1nnc(Cc2c[nH]c3ccccc23)s1)c1ccc(Cl)cc1Cl,-3.2,-1.0,x,-6.3,25.7*,13.4
Cc1ccc(NC(=O)Cn2nnc(C(=O)NCc3ccc(Cl)cc3)c2N)cc1F,2.8,-4.9,1.3,12.0,13.4*,12.4
SMILES,Vif imaging,SMARCA2 activ,esBAF inh,SKN-1 inh,GRIN3A LBD mod,NadD block
COc1ccc(-c2cc(C(F)(F)F)nc(S(=O)(=O)CCCC(=O)Nc3cc(C)on3)n2)cc1OC,88.6*,-9.4,x,5.8,0.0,0.9
C[C@H]1CN([C@@H](C)CO)C(=O)c2cccc(NC(=O)Nc3ccc(C(F)(F)F)cc3)c2O[C@@H]1CN(C)S(=O)(=O)c1ccc(Cl)cc1,4.5,1.6,-1.8,23.1,22.7*,-9.3
COc1ccc(CCNC(=O)CCN2C(=O)COc3ccc(C)cc32)cc1OC,-7.4,-2.6,-8.9,-0.6,-3.6,5.1
COc1cc(/C=N/NC(=O)c2ccc(COc3cc(C)ccc3C(C)C)cc2)cc(OC)c1O,-4.5,-4.2,x,2.4,20.7*,28.6
COC(=O)c1ccc(NC(=O)CSc2nc3[nH]ncc3c(=O)[nH]2)cc1,4.5,-0.6,x,10.8,14.1*,-0.1
Cc1ccc(-n2nnc(-c3cccnc3Cl)n2)cc1,-5.0,7.4,-8.1,5.0,5.3,-7.8
Cc1cc(NS(=O)(=O)c2ccc(NC(=O)NC3CCCCC3)cc2)no1,-4.9,-0.2,-2.4,-3.9,-0.1,-1.9
C[C@@H]1CN([C@@H](C)CO)C(=O)CCCn2cc(nn2)CO[C@@H]1CN(C)C(=O)Nc1ccc(F)cc1,x,x,3.3,x,x,x
O=C(/C=C/c1ccccc1)NC(=S)Nc1ccccc1C(=O)NC1CCCCC1,17.6,-2.6,1.6,2.0,25.3*,7.2
COc1cc2[nH]c(=S)nc(NCc3ccc(Cl)cc3)c2cc1OC,-9.7,-3.0,-2.6,4.4,35.0*,-0.5
c1ccc2c(-c3nc(C4CCCCC4)no3)cc(-c3ccncc3)nc2c1,-10.6,x,-4.6,-20.3,15.2*,-0.6
COc1ccc2nc(N3CCCC(C(=O)NCCCN4CCN(C)CC4)C3)sc2c1 (centres undefined),5.5,0.1,2.3,23.2,-0.8,-4.2
O=[N+]([O-])c1ccc(OCc2cnc(Cl)s2)cc1,3.1,3.7,x,54.1*,-0.7,-7.9
O=C(/C=C/c1cccs1)Nc1nccs1,-13.9,3.3,x,7.3,-9.6,8.2
CCC1CSC(Nc2ccc(C(=O)/C=C/c3cccc(C)c3)cc2)=N1 (centres undefined),-18.5,0.1,x,53.5*,-1.4,1.6
Cc1ccc(S(=O)(=O)Nc2ccc3c(c2)C(=O)N([C@H](C)CO)C[C@@H](C)[C@H](CN(C)S(=O)(=O)c2cccs2)O3)cc1,x,x,-10.0,x,x,x
C/C=C/c1ccc2c(c1)O[C@H](CN(C)C(=O)c1ccncc1)[C@H](C)CN([C@@H](C)CO)S2(=O)=O,x,x,-0.8,x,x,x
Cc1ccc(NC(=O)/C=C/C(=O)O)c(NC(=O)c2ccccc2)c1,52.8*,-0.3,1.2,1.8,-1.4,2.1
CSc1ccc(NC(=O)NCCCN2CCN(c3ccccc3F)CC2)cc1,0.4,x,-1.9,33.4*,-4.2,-7.0
COc1ccc(-n2c(N)c(C(=O)NCc3ccco3)c3nc4ccccc4nc32)cc1OC,7.7,8.4*,2.4,8.8,0.7,7.7
COc1ccccc1NC(=O)Nc1ccc(Cl)c(S(=O)(=O)Nc2ccccc2OC)c1,x,-2.3,x,10.8,11.3*,2.8
CC(=O)c1ccc(NC(=O)CCc2c(C)nc3ncnn3c2C)cc1,4.2,0.7,47.6*,-24.1,0.4,-2.7

# Compound activity deposited in PubChem by several laboratories.
